Reference: PubChem BioAssay (Tox21)
“And” between values parts separate entries of the source, which are not always exact repeats. Equal values may be shown once. Records with an inconclusive call do not appear. Entries that show only a call come without a potency. The source holds several records for some structures; these can differ, active in one and inactive in another. The source made the active and inactive calls. Unless noted, calls come from the whole dose curve.

Assays:
[1] = Nuclear factor erythroid 2-related factor 2/antioxidant responsive element (Nrf2/ARE) small molecule agonists: qHTS cell viability counter screen in human keratinocytes (AID 1919968; active = well fitted curve in the direction sought with a large enough effect in the repeat runs; an effect the other way counts as inactive or inconclusive; note: nearly all actives have a fitted effect of over 55% in size)
Method in brief: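 KeratinoSens HaCaT cells, 1,500/well, preincubated 5 h, then exposed to compounds in DMSO for 23 h at 37 C/5% CO2. Viability read as CellTiter-Fluor fluorescence after 1 h, in the same wells as the ARE-luciferase read.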

[2] = Nuclear factor erythroid 2-related factor 2/antioxidant responsive element (Nrf2/ARE) small molecule agonists: luciferase reporter gene qHTS assay in human keratinocytes (AID 1919969); note: nearly all actives have a fitted effect of over 35% in size; note: potency is the fitted concentration of half-maximal effect
[3] = target: Gonadotropin-releasing hormone receptor (Homo sapiens) (UniProt P30968); test: Human gonadotropin-releasing hormone receptor (GnRHR) small molecule agonists, calcium flux assay in GnRHR-HEK293 cells (AID 1920063); note: nearly all actives have a fitted effect of over 35% in size
Sequence of Gonadotropin-releasing hormone receptor (Homo sapiens) (P30968 whole entry, looked up): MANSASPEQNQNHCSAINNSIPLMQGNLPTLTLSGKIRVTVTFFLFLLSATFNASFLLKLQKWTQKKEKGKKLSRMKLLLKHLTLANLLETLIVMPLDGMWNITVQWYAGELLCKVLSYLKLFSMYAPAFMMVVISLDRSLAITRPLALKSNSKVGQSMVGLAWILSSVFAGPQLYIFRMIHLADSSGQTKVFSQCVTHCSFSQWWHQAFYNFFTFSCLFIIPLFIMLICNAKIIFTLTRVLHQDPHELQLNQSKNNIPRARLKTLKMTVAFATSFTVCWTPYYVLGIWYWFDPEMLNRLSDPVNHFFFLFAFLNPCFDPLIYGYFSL
Method in brief: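 HEK293 cells stably expressing human GnRHR were dye-loaded for 1 h at 37 C. Compound was added in agonist mode and fluorescence (Ex/Em 480/540) recorded kinetically for 3 min. Fifteen concentrations, triplicates.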

[4] = target: KiSS-1 receptor (Homo sapiens) (UniProt Q969F8); test: Human kisspeptin (KISS1R) small molecule agonists, calcium flux assay in KISS1R-HEK293 cells (AID 1920064; active = well fitted curve in the direction sought with a large enough effect in the repeat runs; an effect the other way counts as inactive or inconclusive)
Sequence of KiSS-1 receptor (Homo sapiens) (Q969F8 whole entry, looked up): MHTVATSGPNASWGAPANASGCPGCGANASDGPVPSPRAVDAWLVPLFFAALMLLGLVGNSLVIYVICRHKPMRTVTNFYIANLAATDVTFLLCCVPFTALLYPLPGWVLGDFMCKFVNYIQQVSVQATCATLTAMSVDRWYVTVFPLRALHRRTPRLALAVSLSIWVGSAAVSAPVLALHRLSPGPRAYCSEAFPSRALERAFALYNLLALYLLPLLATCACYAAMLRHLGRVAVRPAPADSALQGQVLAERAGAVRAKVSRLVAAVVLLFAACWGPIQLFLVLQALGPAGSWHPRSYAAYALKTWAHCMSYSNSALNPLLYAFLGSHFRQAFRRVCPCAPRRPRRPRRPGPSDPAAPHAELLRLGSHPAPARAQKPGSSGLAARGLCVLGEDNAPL
Method in brief: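 HEK293 cells stably expressing human KISS1R were loaded with calcium dye for 1 h at 37 C, then given compound; fluorescence (Ex/Em 480/540) was read kinetically for 3 min. Fifteen concentrations, triplicate.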

[5] = G protein-coupled receptor (GPCR) small molecule agonists, calcium flux assay: HEK293 wild type cell line counter screen (AID 1920065)
Method in brief: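 Wild-type HEK293 cells plated 18 h, loaded with calcium dye 1 h at 37 C, then compounds added in agonist mode (ATP as positive control). Kinetic fluorescence Ex/Em 480/540 recorded 3 min at 1 sec intervals; 15 concentrations, triplicate.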

[6] = p53 small molecule agonists, cell-based qHTS assay with human liver microsomes (AID 1963577)
Method in brief: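 Fluorescence of the beta-lactamase reporter in p53RE-bla cells, detected with LiveBLAzer substrate (2 h, room temperature, dark), served as the read-out after 16 h compound exposure at 37 C with human liver microsomes and NADPH, each 0.5 mg/mL final.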

[7] = p53 small molecule agonists, cell-based qHTS assay with rat liver microsomes (AID 1963578)
Method in brief: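 Cells carrying a p53 response element–beta-lactamase reporter were plated and rested 5 h, then dosed with compound in DMSO plus rat liver microsomes and NADPH, each at 0.5 mg/mL final. After 16 h at 37 C, LiveBLAzer substrate was added for 2 h.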

[8] = p53 small molecule agonists, cell-based qHTS assay with human liver microsomes: qHTS cell viability counter screen (AID 1963579); note: nearly all actives have a fitted effect of over 45% in size
Method in brief: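 Cytotoxicity counter screen: p53RE-bla, 4,000 cells/well; 5 h settle, 37 C/5% CO2; cpd + HLM 0.5 mg/mL + NADPH 0.5 mg/mL (final); 16 h, 37 C; CellTiter-Glo, 30 min RT, luminescence.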

[9] = p53 small molecule agonists, cell-based qHTS assay with rat liver microsomes: qHTS cell viability counter screen (AID 1963580); note: nearly all actives have a fitted effect of over 45% in size
Method in brief: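 p53RE-bla HCT-116 cells (4,000/well) rested 5 h at 37 C, then given Tox21 compounds in DMSO with rat liver microsomes (0.5 mg/mL final) plus NADPH (0.5 mg/mL final) for 16 h at 37 C. Viability read by CellTiter-Glo luminescence after 30 min at room temperature.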

[10] = p53 small molecule agonists, cell-based qHTS assay: qHTS cell viability counter screen (AID 1963581); note: nearly all actives have a fitted effect of over 45% in size
Method in brief: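 p53RE-bla HCT-116 cells, compounds added 5 h after plating and incubated 16 h at 37 C. Cytotoxicity measured in the same wells as intracellular ATP by CellTiter-Glo luminescence after 30 min at room temperature.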

[11] = p53 small molecule agonists, cell-based qHTS assay (AID 1963582; active = well fitted activation curve with a large enough effect in the signal ratio in the repeat runs, not every such curve was filed as active; the % refers to the signal ratio)
Method in brief: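 p53RE-bla reporter cells, compounds added in DMSO after 5 h plating, incubated 16 h at 37 C. Beta-lactamase read via 2 h room-temperature LiveBLAzer B/G FRET substrate, fluorescence intensity.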

[12] = target: 5-hydroxytryptamine receptor 2A (Homo sapiens) (UniProt P28223); test: 5-hydroxytryptamine receptor 2A (HTR2A) small molecule antagonists, cell-based qHTS assay (AID 1963586); note: nearly all actives have a fitted effect of over 45% in size; note: potency is the fitted concentration of half-maximal effect
Sequence of 5-hydroxytryptamine receptor 2A (Homo sapiens) (P28223 whole entry, looked up): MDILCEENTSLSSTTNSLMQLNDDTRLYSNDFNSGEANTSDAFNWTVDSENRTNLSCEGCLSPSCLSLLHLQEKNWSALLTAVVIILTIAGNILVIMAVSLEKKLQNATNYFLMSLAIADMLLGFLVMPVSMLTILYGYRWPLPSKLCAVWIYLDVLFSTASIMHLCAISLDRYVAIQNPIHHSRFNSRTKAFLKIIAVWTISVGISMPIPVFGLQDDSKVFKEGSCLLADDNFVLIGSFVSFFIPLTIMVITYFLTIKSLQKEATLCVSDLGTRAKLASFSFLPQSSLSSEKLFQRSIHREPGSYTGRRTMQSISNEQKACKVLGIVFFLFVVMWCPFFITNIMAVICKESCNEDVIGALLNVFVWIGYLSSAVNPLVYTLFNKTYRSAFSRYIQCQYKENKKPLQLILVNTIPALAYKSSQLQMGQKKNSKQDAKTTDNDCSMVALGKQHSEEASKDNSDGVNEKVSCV
Method in brief: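 Antagonist-mode intracellular calcium assay: DOI (4 nM) added after 5 min compound pre-incubation at room temperature to dye-loaded HTR2A-CHO cells. Fluorescence followed for 3 min, sampled every second.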

[13] = target: 5-hydroxytryptamine receptor 2A (Homo sapiens) (UniProt P28223); test: 5-hydroxytryptamine receptor 2A (HTR2A) small molecule agonists, cell-based qHTS assay (AID 1963587); note: nearly all actives have a fitted effect of over 30% in size; note: potency is the fitted concentration of half-maximal effect
Method in brief: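 HTR2A-CHO cells, plated 18 h at 37 C/5% CO2, dye-loaded 1 h at 37 C; compounds in DMSO added by pin tool (agonist mode). Intracellular calcium flux read as kinetic fluorescence on FDSS over 2 min at 1 s intervals.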

[14] = target: Muscarinic acetylcholine receptor M1 (Homo sapiens) (UniProt P11229); test: Cholinergic receptor muscarinic 1 (CHRM1) small molecule antagonists, cell-based qHTS assay (AID 1963588); note: nearly all actives have a fitted effect of over 40% in size
Sequence of Muscarinic acetylcholine receptor M1 (Homo sapiens) (P11229 whole entry, looked up): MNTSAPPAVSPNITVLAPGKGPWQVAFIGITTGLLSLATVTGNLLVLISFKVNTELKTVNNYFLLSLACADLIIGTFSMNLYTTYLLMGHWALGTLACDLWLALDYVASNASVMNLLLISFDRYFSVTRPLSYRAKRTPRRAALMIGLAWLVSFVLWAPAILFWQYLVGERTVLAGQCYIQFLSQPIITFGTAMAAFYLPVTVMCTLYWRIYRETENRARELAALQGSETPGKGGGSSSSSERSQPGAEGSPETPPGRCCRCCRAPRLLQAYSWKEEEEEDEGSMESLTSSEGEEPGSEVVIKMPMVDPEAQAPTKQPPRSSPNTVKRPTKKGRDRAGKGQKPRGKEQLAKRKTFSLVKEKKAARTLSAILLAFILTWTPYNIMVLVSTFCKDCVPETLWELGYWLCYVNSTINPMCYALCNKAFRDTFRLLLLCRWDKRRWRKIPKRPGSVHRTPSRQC
Method in brief: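 CHRM1-CHO calcium-flux assay, antagonist mode. Cells were seeded 18 h, dye-loaded 1 h at 37 C and given compound for 5 min at RT, then acetylcholine was added at 50nM. FDSS fluorescence was read 3 min; 15 concentrations, three runs.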

[15] = cAMP Responsive Elements (CRE) small molecule agonists, cell-based qHTS assay (AID 1963590)
Method in brief: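 CRE-bla HEK 293T cells, 2,000/well in DMEM with 10% dialyzed FBS and 25 mM HEPES, pre-incubated 18 h at 37 C, then exposed to compound 3 h at 37 C. Beta-lactamase reporter read with LiveBLAzer B/G FRET substrate after 2 h at room temperature.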

[16] = cAMP Responsive Elements (CRE) small molecule antagonists, cell-based qHTS assay (AID 1963591; active = well fitted inhibition curve with a large enough effect in the signal ratio in the repeat runs, not every such curve was filed as active; the % refers to the signal ratio)
Method in brief: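 CRE-bla HEK293T cells plated 18 h, then given compound plus NKH477 at 0.25 uM final for 3 h at 37C. Beta-lactamase reporter read with LiveBLAzer B/G FRET substrate after 2 h at room temperature.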

[17] = target: Beta-2 adrenergic receptor (Homo sapiens) (UniProt P07550); test: Adrenergic beta2 receptor (ADRB2) small molecule antagonists, cell-based qHTS assay (AID 1963592); note: series mostly up to about 92 µM; nearly all actives have a fitted effect of over 50% in size
Sequence of Beta-2 adrenergic receptor (Homo sapiens) (P07550 whole entry, looked up): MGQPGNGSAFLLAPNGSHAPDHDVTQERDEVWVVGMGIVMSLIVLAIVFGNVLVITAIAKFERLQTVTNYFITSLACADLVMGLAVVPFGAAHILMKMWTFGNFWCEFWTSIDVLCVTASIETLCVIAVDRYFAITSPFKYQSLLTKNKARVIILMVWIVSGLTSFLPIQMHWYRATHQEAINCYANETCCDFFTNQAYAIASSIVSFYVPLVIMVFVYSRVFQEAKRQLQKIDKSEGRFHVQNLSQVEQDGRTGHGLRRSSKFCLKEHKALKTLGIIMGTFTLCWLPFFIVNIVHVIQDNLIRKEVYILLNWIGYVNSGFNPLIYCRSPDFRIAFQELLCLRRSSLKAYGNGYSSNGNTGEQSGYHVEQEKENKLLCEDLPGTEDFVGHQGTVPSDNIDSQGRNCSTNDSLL
Method in brief: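 Cells (CHO, stable ADRB2 overexpression) incubated 18-20hr at 37C; compounds added from DMSO; agonist mix (1nM isoproterenol, 100uM IBMX, 25uM Ro-20-1724) added; 0.5hr RT; d2-cAMP and anti-cAMP-cryptate added; 1hr RT; 665/615 nm read.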

[18] = target: D(2) dopamine receptor (Homo sapiens) (UniProt P14416); test: Dopamine D2 receptor (DRD2) small molecule agonists, cell-based qHTS assay (AID 1963594); note: nearly all actives have a fitted effect of over 35% in size
Sequence of D(2) dopamine receptor (Homo sapiens) (P14416 whole entry, looked up): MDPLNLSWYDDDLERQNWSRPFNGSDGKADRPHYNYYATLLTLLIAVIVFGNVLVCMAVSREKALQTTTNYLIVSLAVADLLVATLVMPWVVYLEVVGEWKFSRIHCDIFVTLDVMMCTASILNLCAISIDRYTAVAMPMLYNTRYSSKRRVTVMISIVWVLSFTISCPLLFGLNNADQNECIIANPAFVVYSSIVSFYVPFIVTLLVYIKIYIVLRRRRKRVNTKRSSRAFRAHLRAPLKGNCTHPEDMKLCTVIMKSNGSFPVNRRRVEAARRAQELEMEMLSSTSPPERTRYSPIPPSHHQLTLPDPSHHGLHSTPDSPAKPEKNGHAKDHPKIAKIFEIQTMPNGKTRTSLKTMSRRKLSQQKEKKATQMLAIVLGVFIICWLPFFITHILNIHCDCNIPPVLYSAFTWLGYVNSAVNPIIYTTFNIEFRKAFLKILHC
Method in brief: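 HEK293 cells stably expressing DRD2 were cultured 24 h at 37 C, then given Ro20-1724 (0.1 mM final) and compounds for 10 min at room temperature. NKH477 (200nM) was then added for 30 min. cAMP was read by HTRF.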

[19] = target: D(2) dopamine receptor (Homo sapiens) (UniProt P14416); test: Dopamine D2 receptor (DRD2) small molecule antagonists, cell-based qHTS assay (AID 1963595; active = well fitted inhibition curve with a large enough effect in the signal ratio in the repeat runs, with a control signal flat; the % refers to the signal ratio)
Method in brief: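 Antagonist mode in DRD2-HEK293 cells: after compound addition with 0.1 mM Ro20-1724, cells received quinpirole (12 nM) and NKH477 (200 nM) for 30 min at room temperature; HTRF cAMP read after 1 h detection.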

[20] = target: Muscarinic acetylcholine receptor M1 (Homo sapiens) (UniProt P11229); test: Cholinergic receptor muscarinic 1 (CHRM1) small molecule agonists, cell-based qHTS assay (AID 1963589); note: nearly all actives have a fitted effect of over 35% in size
Method in brief: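 CHO cells stably expressing human CHRM1 were loaded with calcium dye for 1 h at 37 C, then compound was added in agonist mode. Intracellular calcium fluorescence was followed kinetically at 1 s intervals. Fifteen concentrations were tested in three independent runs.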

Compound	Potency [1]	Potency [2]	Potency [3]	Potency [4]	Potency [5]	Potency [6]	Potency [7]	Potency [8]	Potency [9]	Potency [10]	Potency [11]	Potency [12]	Potency [13]	Potency [14]	Potency [15]	Potency [16]	Potency [17]	Potency [18]	Potency [19]	Potency [20]
CON(C)C(=O)Nc1ccc(Cl)cc1	inactive	inactive	inactive	inactive	inactive	inactive	inactive	inactive	inactive	inactive	inactive	inactive	inactive	inactive	inactive	inactive	inactive	inactive	inactive	
[O-][Cl+]O	inactive	inactive	inactive	inactive	inactive	inactive	inactive	inactive	inactive	inactive	inactive	inactive	inactive	inactive	inactive	inactive	inactive	inactive	inactive	
C=CC#N	inactive	inactive	inactive	inactive	inactive	inactive	inactive	inactive	inactive	inactive	inactive	inactive	inactive	inactive	inactive	inactive	inactive	inactive	inactive	
NCCc1ccc(O)cc1	inactive	29.8 µM (active)	inactive	inactive	inactive	inactive	inactive	inactive	inactive	inactive	inactive	4.17 µM (active) and inactive	5.45 µM (active) and 8.49 µM (active)	inactive	inactive	inactive	inactive	inactive	inactive	
CC(C)OC(=O)Nc1ccccc1	inactive	inactive	inactive	inactive	inactive	inactive	inactive	inactive	inactive	inactive	inactive	inactive	inactive	inactive	inactive	inactive		inactive	inactive	
COCC(=O)N(c1c(C)cccc1C)N1CCOC1=O	inactive	inactive	inactive	inactive	inactive	inactive	inactive	inactive	inactive	inactive	inactive	inactive	inactive		inactive	inactive	inactive	inactive	inactive	inactive
COC(=O)c1ccccc1C(=O)OC	inactive	inactive	inactive	inactive	inactive	inactive	inactive	inactive	inactive	inactive	inactive	inactive	inactive		inactive	inactive	inactive	inactive	inactive	
